DT40 TDP1 CPT = qHTS for Inhibitors of human tyrosyl-DNA phosphodiesterase 1 (TDP1): qHTS in cells in presence of CPT; chicken DT40 Tdp1-/-;hTDP1 cells + 20 nM CPT, ATP luminescence, 48 h; Potency, µM (doses to about 46.2 µM), without a hit: top-dose activity change, negative = growth inhibition, hits mostly inhibitors; hit rate 12% among 420,000; AID 686979, 2013; note: nearly all actives have a fitted effect of over 55% in size
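Chicken DT40 Tdp1-/- cells complemented with human TDP1, 400 cells/well, exposed to compounds plus 20 nM camptothecin for at least 48 h at 37 C; viability read as ATP content by CellTiter-Glo luminescence.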
ALOX12 inh = Primary qHTS assay for inhibitors of human arachidonate 12S-lipoxygenase (ALOX12): Round 2. purified 12hLO, xylenol orange hydroperoxide absorbance. Polyunsaturated fatty acid lipoxygenase ALOX12 (Homo sapiens), P18054. hit rate 1.1% among 580,000. Potency, µM (doses to about 108 µM), inactives show at the highest dose activity change, negative = inhibition, actives largely listed as inhibitors
Target sequence (P18054 whole entry, looked up): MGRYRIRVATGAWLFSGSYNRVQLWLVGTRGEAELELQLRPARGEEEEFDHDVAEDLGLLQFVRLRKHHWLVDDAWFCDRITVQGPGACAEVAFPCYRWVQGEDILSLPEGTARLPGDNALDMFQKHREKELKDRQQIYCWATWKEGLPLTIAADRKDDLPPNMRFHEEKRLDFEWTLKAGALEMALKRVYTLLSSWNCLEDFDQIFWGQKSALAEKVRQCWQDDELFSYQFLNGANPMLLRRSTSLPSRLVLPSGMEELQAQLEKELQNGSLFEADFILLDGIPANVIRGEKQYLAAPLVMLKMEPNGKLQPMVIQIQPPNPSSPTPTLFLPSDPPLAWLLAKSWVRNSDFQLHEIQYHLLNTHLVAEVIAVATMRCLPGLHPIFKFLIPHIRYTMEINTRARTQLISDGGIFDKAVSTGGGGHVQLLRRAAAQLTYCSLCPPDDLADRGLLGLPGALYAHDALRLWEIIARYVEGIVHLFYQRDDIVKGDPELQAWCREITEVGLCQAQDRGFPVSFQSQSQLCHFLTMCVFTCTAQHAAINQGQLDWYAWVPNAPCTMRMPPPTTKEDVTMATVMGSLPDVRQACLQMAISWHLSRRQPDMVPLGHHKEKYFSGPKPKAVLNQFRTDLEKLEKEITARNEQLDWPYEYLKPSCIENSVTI
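Purified human 12hLO at 150 nM in 25 mM Hepes, 0.01% Triton X-100, pH 7.0, preincubated 15 min at room temperature with compound. Reaction started with 40 uM arachidonic acid, 30 min at room temperature. Hydroperoxide measured by Fe-xylenol orange, 573/405 nm absorbance ratio.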
ELG1 DNA repair = qHTS screen for small molecules that inhibit ELG1-dependent DNA repair in human embryonic kidney (HEK293T) cells expressing luciferase-tagged ELG1; HEK293T ELG1-luciferase reporter, luminescence, 16 h; DNA damage induced by 5-fluorouridine; Potency, µM (titrated, usually from 46.1 µM), for inactives: top-dose activity change, negative = inhibition, most hits filed as inhibitors; hit rate 2.3% among 330,000; AID 504467, 2011; note: nearly all actives have a fitted effect of over 55% in size
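DMSO vehicle served as the neutral condition. Each well held 2,000 cells given 5-fluorouridine plus compound; after 16 hr at 37 °C/5% CO2, ONE-Glo was added and luciferase measured 30 min later.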
RORg inh = qHTS for inhibitors of ROR gamma transcriptional activity; AID 2551, 2010; hit rate 5.4% among 310,000; Drosophila S2 Gal4-RORgamma UAS-luciferase reporter, 20 h; Potency, µM (titrated, usually from 53.6 µM), without a hit: at the highest dose activity change, negative = inhibition, usual class: inhibitors; Nuclear receptor ROR-gamma (Mus musculus), P51450; note: nearly all actives have a fitted effect of over 60% in size
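Compounds are pin-transferred onto Drosophila Schneider cells expressing a copper-inducible Gal4–ROR gamma transactivation domain fusion. After 1 hr, copper sulfate is added to 700 uM final; luciferase is read 20 hr later.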
TDP1 cell noCPT = qHTS for Inhibitors of human tyrosyl-DNA phosphodiesterase 1 (TDP1): qHTS in cells in absence of CPT | DT40 Tdp1-/- hTDP1 cells, no CPT, ATP luminescence, 48 h | Potency, µM (highest dose often 46.2 µM), inactives show top-dose activity change, negative = growth inhibition, actives largely listed as inhibitors | hit rate 15% among 420,000 | AID 686978, 2013; note: nearly all actives have a fitted effect of over 55% in size
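Growth kinetics read by CellTiter-Glo luminescence after ≥48 hr at 37 °C. Cells: DT40 Tdp1-/- stably carrying human TDP1, 400 per well, compound exposure in the absence of CPT (DMSO vehicle).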
VP16 counter = VP16 counterscreen qHTS for inhibitors of ROR gamma transcriptional activity; Potency, µM (titrated, usually from 53.6 µM), inactives show at the top dose activity, negative = inhibition, actives largely listed as inhibitors; hit rate 3.5% among 310,000; Drosophila S2 Gal4-VP16 UAS-luciferase, luminescence, 20 h;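 note: Gal4-VP16 expression switched on by copper sulfate through the metallothionein promoter; nearly all actives have a fitted effect of over 50% in size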
* = called active by the depositor; ? = inconclusive; / = not tested or not shown; [ ] = another dose, or the depositor's remark. Hits are enriched below; roughly 15% of the tested compounds scored in any of these assays. Calls come from the whole dose curve; as a rule, active = well fitted curve in the direction sought with a large enough effect; inconclusive = small, poorly fitted or top-dose-only effect, or another doubt; inactive = no such curve, though single readings can be large; an effect the other way counts as inactive or inconclusive. % is set by controls: 0 for no effect and ±100 for the full control effect; potency is the fitted concentration of half-maximal effect.

SMILES | DT40 TDP1 CPT | ALOX12 inh | ELG1 DNA repair | RORg inh | TDP1 cell noCPT | VP16 counter
CCOC(=O)C1CCN(C(=O)Cc2cccn2-c2ccc(F)cc2)CC1 | / | 13% | / | / | / | /
O=C(NCc1ccco1)c1ccc2c(=O)n(-c3ccccc3)c(=S)[nH]c2c1 | -24% | -2% | 2% | -15% | -7% | -5%
COc1ccc(CN2CCCN(CC(=O)Nc3cc(C)ccc3C)S2(=O)=O)cc1 | 21µM* | -5% | / | / | 21µM* | /
CCOC(=O)c1sc(NC(=O)CSc2nnc(Cc3ccccc3)o2)c(C(=O)OCC)c1C | ? | 8% | ? | ? | ? | -16%
CN1CCN(C2Cc3ccccc3Sc3cc(C(F)(F)F)ccc32)CC1 (stereo not drawn) | ? | ? | / | / | 16µM* | /
CCOc1ccccc1C1NC(=O)N(CC(=O)Nc2ccc(C(C)=O)cc2)C2=C1C(=O)OC2 (stereo not drawn) | / | 35% | / | / | / | /
C/C(=N\N)c1c(-c2ccccc2)c2cc(C)ccc2[nH]c1=O | -13% | 65% | 7% | 12% | 10% | -11%
CCOC(=O)c1c(NC(C)=O)sc2c1CCN(Cc1ccccc1)C2 | ? | -7% | 3% | 10% | ? | -2%
CCc1ccc(-n2c(=O)c3cccnc3n2CC(=O)Nc2cc(F)ccc2F)cc1 | 2.6µM* | -1% | / | / | 8.2µM* | /
Cc1ccc(Cl)cc1N1CCN(C(=O)c2ccc3c(c2)N(Cc2ccccc2F)C(=O)c2ccccc2S3=O)CC1 (stereo not drawn) | ? | -15% | / | / | ? | /
O=C(c1ccc(Br)cc1)c1cc2ccc(O)cc2oc1=O | ? | -25% | ? | 37% | 16µM* | 5%
O=C1CSC2(C(=O)N(Cc3ccccc3F)c3ccccc32)N1c1ccc(F)cc1 (stereo not drawn) | / | -6% | / | / | / | /
O=S(=O)(Nc1ccc(F)cc1)c1ccc(NC(=S)Nc2ccccc2)cc1 | ? | 0% | -23% | -6% | -29% | 9%
CC(C)c1cccc(-c2ccc3c(c2)S(=O)(=O)c2cccc(C(=O)NCc4ccccc4Cl)c2C3=O)c1 | 2.6µM* | / | 25% | / | 6.5µM* | /
Clc1ccc(-c2cc3ccccn3c2)cc1 | / | 4µM* | / | / | / | /
COc1cc2c(cc1OC)CN(c1ccc([N+](=O)[O-])cc1C#N)CC2 | 21µM* | -9% | ? | 16% | 13µM* | 22%
COc1ccc(C)cc1S(=O)(=O)N1CCCC(C(=O)NCc2ccccn2)C1 (stereo not drawn) | 2% | 0% | -6% | 8% | -5% | 1%
Cn1cc(C(=O)N(CCN2CCOCC2)C2CCCC2)c2ccccc21 | / | -2% | / | / | / | /
CN(C)/C=C1\Cc2ccccc2C1=O | 33µM* | -36% | ? | -8% | -95% | 3%
CN1CCCCCC(O)c2cc(C(=O)N3CCN(c4ccccn4)CC3)ccc21 (stereo not drawn) | / | 24% | / | / | / | /
CCc1c(C#N)c(SCCC(=O)Nc2ccc(F)cc2)nc2c1C(=O)CC(C)(C)C2 | 16µM* | 0% | ? | 20% | ? | -6%
Clc1ccc(-n2ncc3c(NC4CCCCCC4)ncnc32)cc1 | / | -6% | / | / | / | /
COc1ccc(NC(=S)Nc2cccc([N+](=O)[O-])c2)cc1 | -21% | -23% | -3% | 13µM* | -24% | -30%
COc1cc(NC(=O)C2(n3cnnn3)CCCCC2)cc(OC)c1OC | / | 60% | / | / | / | /
COc1ccc(Cl)c(Cn2c(NCc3ccccn3)nc3c2c(=O)n(C)c(=O)n3C)c1 | ? | 147% | -8% | -19% | 15µM* | 2%
SMILES | DT40 TDP1 CPT | ALOX12 inh | ELG1 DNA repair | RORg inh | TDP1 cell noCPT | VP16 counter
Cc1ccc2[nH]c(=O)c(CNS(=O)(=O)c3ccccc3)c(-c3ccccc3)c2c1 | ? | 21% | ? | 31% | 18µM* | -15%
COc1ccc(-c2n[nH]c(C)c2-c2cnn(-c3ccccc3)c2)c(O)c1C | -15% | 0% | ? | 11µM* | ? | ?
COc1ccc(CN(C)C(=O)C(Cc2ccccc2)NC(=O)c2ccccc2)cc1F (stereo not drawn) | 16µM* | ? | 15µM* | / | 13µM* | /
CCc1ccc(OCCCCN(C)Cc2ccccc2)cc1 | ? | ? | -12% | 4%[1.91 µM] | 29µM* | -6%
CCOc1ccc(Nc2nc(N)nc(CCl)n2)cc1 | 2.1µM* | 146% | ? | ? | 5.8µM* | ?
CCC(C)c1ccccc1N1CC(C(=O)NCCC2=CCCCC2)CC1=O (stereo not drawn) | 18µM* | 393% | -17% | / | 16µM* | /
CCOc1cc(=O)n2c(c1C(=O)Nc1ccc(C(N)=O)cc1)CCCC2 | / | -2% | / | / | / | /
Cc1ccc(-n2nc3n(c2=O)CCN(C(=O)Cc2cccc(Cl)c2)C3)cc1 | / | 5% | / | / | / | /
O=C(O)CCc1ccc(-c2cccs2)o1 | ? | / | ? | 11µM* | -2% | ?
O=C(N[C@@H]1CN(C(=O)c2cccc3[nH]ccc23)CC[C@@H]1CO)C1CC1 | / | 48% | / | / | / | /
Cc1cc(C(=O)N[C@@H]2CN(Cc3ccccc3)C[C@H]2CN(C)C)n(C)n1 | / | -7% | / | / | / | /
Cc1c(Cc2ccccc2)sc(NC(=O)Cc2ccccc2)c1C(N)=O | ? | 16µM* | / | / | ? | /

From PubChem BioAssay
